Each structure is given as a SMILES string. Results filed as inconclusive are left out. Activity calls are given as the source filed them. Unless noted, calls follow the shape of the dose curve; as a rule, active = well fitted curve in either direction with a large enough effect (not every such curve was filed as active); inconclusive = small, poorly fitted or top-dose-only effect, or another doubt; inactive = flat fitted curve, though single readings scatter.

The target of assay [1] is Lysosomal acid glucosylceramidase (Homo sapiens) (UniProt P04062). As to the kind of experiment: Glucocerebrosidase-p2 (AID 348; in the data active = potency below about 10 µM; also: potency is read from the fitted curve at half-maximal effect). The conditions noted are these: purified GBA, blue fluorogenic substrate, 40 min. In outline:
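Compounds titrated from 0.6 nM upwards against 0.2 nM enzyme in pH 5.9 citric acid/KH2PO4, taurocholate, tween-20; blue fluorogenic substrate 80 uM, 40 min room temperature, stopped and read Ex 365/Em 440 for AC50.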

In assay [2] the target is Cytochrome P450 1A2 (Homo sapiens) (UniProt P05177). As to the kind of experiment: p450-cyp1a2 (AID 410; calls by dose curve; also: potency is read from the fitted curve at half-maximal effect). To be noted: recombinant CYP1A2, luciferin-ME demethylation, luminescence; series mostly up to 57 µM. Put shortly: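 20nM CYP1A2 with 100uM Luciferin-ME (at Km) in 100mM KPO4; compound preincubated 10 min, NADPH regeneration added, 60 min at room temperature. Luciferin quantified by luminescence after detection reagent; normalized to 57 uM furafylline.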
Chain of Cytochrome P450 1A2 (Homo sapiens) (P05177 whole entry, looked up): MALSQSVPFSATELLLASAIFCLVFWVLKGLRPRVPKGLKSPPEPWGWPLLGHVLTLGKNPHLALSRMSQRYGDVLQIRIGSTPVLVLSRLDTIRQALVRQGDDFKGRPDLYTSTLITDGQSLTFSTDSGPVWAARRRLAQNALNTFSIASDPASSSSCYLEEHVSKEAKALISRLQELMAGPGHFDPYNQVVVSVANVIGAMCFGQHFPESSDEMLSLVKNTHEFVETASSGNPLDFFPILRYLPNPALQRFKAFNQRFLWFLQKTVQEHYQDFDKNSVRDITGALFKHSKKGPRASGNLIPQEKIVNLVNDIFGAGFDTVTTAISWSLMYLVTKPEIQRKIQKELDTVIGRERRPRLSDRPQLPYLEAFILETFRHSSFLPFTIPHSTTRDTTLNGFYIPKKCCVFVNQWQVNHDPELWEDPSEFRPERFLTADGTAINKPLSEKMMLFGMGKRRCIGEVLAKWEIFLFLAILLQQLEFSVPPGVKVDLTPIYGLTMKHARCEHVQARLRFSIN

The nature of assay [3]: NFAT Signaling Pathway (AID 444).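 Also: carbachol stimulus at about its EC50 of 1 µM final; % is scaled to controls: 0 for no effect and ±100 for the full control effect.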 The conditions noted are these: Jurkat NFAT-bla M1, carbachol, beta-lactamase ratio, 5 h; at 7.69 µM (top of the series) unless noted. In outline: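 Jurkat cells carrying an NFAT-driven β-lactamase reporter and co-transfected muscarinic M1 receptor were treated with compound plus carbachol (1 uM final, an EC50 level) for 5 h at 37 °C. CCF4 loading followed for 1 h at RT; 460/530 nm ratio gave %activity.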

A short description of assay [4]: Stat Signaling Pathway (AID 446).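 Also: ME-180 cervical cancer cells given 40 pM IL-6 alongside compound; SIE-controlled beta-lactamase reporter measured as 460/530 nm FRET emission ratio; % is scaled to controls: 0 for no effect and ±100 for the full control effect.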 To be noted: ME-180 SIE beta-lactamase reporter, IL-6 stimulated, 5 h; at 7.69 µM (top of the series) unless noted. Put shortly: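 IL-6/STAT signaling read in ME-180 cells via an SIE beta-lactamase reporter. Stimulus was 40 pM IL-6 (its AC50) for 5 hrs, so both activation and inhibition register.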
For assay [5], the target named is Glucocorticoid receptor (Homo sapiens) (UniProt P04150). As to the kind of experiment: GR-GFP Redistribution (AID 450;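 active = compounds whose dose series gives a full or clear partial fitted curve of increased nuclear translocation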; also: potency is read from the fitted curve at half-maximal effect). To be noted: U2OS GR-GFP nuclear translocation, laser cytometry, 2 h.
Chain of Glucocorticoid receptor (Homo sapiens) (P04150 whole entry, looked up): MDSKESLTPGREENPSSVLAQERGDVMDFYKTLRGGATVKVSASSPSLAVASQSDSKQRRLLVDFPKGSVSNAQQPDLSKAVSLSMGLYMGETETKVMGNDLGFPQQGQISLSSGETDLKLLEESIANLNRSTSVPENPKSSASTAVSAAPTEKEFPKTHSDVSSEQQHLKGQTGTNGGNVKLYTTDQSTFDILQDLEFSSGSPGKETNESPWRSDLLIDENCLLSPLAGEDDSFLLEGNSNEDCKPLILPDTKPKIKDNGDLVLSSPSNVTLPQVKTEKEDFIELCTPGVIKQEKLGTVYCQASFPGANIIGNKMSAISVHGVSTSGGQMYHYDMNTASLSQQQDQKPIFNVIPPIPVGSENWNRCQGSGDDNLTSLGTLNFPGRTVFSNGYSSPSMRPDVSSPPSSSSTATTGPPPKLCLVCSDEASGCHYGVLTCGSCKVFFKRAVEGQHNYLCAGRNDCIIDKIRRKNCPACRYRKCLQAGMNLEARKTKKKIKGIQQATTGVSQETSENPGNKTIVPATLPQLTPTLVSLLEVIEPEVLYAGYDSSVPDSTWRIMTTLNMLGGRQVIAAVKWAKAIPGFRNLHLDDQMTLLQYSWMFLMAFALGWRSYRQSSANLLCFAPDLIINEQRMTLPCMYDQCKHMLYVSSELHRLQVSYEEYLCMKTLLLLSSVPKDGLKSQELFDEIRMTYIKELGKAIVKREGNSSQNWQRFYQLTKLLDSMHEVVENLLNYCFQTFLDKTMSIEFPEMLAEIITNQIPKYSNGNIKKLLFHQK
The target is the same in assay [6]. The assay can be described thus: GR-EFC Redistribution (AID 451; calls by dose curve; also: potency is read from the fitted curve at half-maximal effect). To be noted: CHO-K1 GR-EFC translocation, beta-gal luminescence, 2 h. Put shortly:
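CHO-K1 cells stably expressing nuclear-localized β-gal enzyme acceptor and GR fused C-terminally to the enzyme donor fragment; ligand-driven nuclear translocation restores β-gal by complementation. Compounds titrated up to 46 uM final, 2 h at 37 °C; luminescence read.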

Assay [7] has as its target Mitogen-activated protein kinase 10 (Mus musculus) (UniProt Q61831). As to the kind of experiment: JNK3 AlphaScreen Assay (AID 530).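 Also: kinase came from lysate of stimulated human HepG2 cells; signal reports phosphorylation of biotinylated GST-cJun 1-79 at Ser73 with 10 µM ATP; % is scaled to controls: 0 for no effect and ±100 for the full control effect.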 To be noted: JNK3 lysate, c-Jun phosphorylation; series mostly up to 57.1 µM. In outline:
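Inhibitors reduce antibody binding to phosphorylated biotin-cJun, lowering AlphaScreen luminescence. Lysates from HepG2 cells pre-activated by IL-1beta plus TNF-alpha supplied JNK3; compounds were titrated.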

For assay [8], the target named is 3',5'-cyclic-AMP phosphodiesterase 4B (Homo sapiens) (UniProt Q07343). As to the kind of experiment: qHTS Assay for Inhibitors of PDE-IV (AID 607; active = well fitted activation curve with a large enough effect in the main read-out, with a control signal flat, not every such curve was filed as active; also: % of control where 0% means no effect). The conditions noted are these: HEK293 ACTOne CNG channel cells, membrane potential fluorescence; series mostly up to 22.9 µM. In outline:
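Live HEK293 cells with a modified cyclic nucleotide-gated (CNG) channel report intracellular cAMP via membrane-potential dye fluorescence (ex 535/em 590 nm). Endogenous PDE-IV was targeted. Compounds were tested at up to 22.9 uM final; RO 20-1724 100 uM served as control.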
Background: qHTS replaces the single test concentration by a dilution series.

Assay [9] deals with Cytochrome P450 3A4 (Homo sapiens) (UniProt P08684). As to the kind of experiment: qHTS Assay for Inhibitors and Substrates of Cytochrome P450 3A4 (AID 884; active = well fitted curve in the direction sought with a large enough effect; an effect the other way counts as inactive or inconclusive; also: potency is read from the fitted curve at half-maximal effect; nearly all actives have a fitted effect of over 50% in size). The conditions noted are these: recombinant CYP3A4, Luciferin-PPXE luminescence; series mostly up to 57.1 µM. In outline: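 20 nM human CYP3A4 with 25 uM Luciferin-PPXE (at KM) in 200 mM KPO4, preincubated 10 min with compound; NADPH regeneration started a 60 min RT reaction. Luciferin detected by luminescence, normalized to 57 uM ketoconazole as full inhibition.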
Chain of Cytochrome P450 3A4 (Homo sapiens) (P08684 whole entry, looked up): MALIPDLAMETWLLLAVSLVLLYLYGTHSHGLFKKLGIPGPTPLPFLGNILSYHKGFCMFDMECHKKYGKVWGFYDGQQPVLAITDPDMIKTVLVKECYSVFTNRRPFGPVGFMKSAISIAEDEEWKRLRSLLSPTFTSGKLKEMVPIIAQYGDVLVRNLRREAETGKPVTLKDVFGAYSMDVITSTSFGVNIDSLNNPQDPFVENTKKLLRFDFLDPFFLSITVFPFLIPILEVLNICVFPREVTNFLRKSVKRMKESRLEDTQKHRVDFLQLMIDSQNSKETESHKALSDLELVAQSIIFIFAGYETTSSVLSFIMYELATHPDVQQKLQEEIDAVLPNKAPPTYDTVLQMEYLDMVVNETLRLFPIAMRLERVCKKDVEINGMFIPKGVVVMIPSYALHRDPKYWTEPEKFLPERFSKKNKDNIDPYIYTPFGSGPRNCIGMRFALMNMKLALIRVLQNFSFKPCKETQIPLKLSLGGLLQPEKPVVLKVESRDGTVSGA

Assay [10] has the same target. As to the kind of experiment: qHTS Assay for Activators of Cytochrome P450 3A4 (AID 885; active = well fitted curve in the direction sought with a large enough effect; an effect the other way counts as inactive or inconclusive; also: nearly all actives have a fitted effect of over 65% in size). To be noted: recombinant CYP3A4, Luciferin-PPXE luminescence, 60 min; series mostly up to 57.1 µM. In outline: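 Quantitative HTS format: compounds preincubated with 20nM human CYP3A4 and Luciferin-PPXE substrate at KM, reaction started by NADPH regeneration, stopped after 60 min, luciferase luminescence read 20 min later.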

A short description of assay [11]: Confirmation and Secondary Assay for Modulators of Hemoglobin Beta Chain Splicing at IVS2 705 locus (AID 930; active = well fitted curve in the direction sought with a large enough effect; an effect the other way counts as inactive or inconclusive;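 also: HeLa cells stably expressing the EGFP-705 splicing reporter; GFP fluorescence per well restored by corrected splicing of the IVS2-705 intron in EGFP; % of control where 0% means no effect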). The conditions noted are these: HeLa EGFP-705 splicing reporter, GFP fluorescence, 48 h; series mostly up to 38.3 µM. In outline:
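HeLa EGFP-705 reporter; 500 cells/well, o/n 37C 5% CO2; cpd 2 d; 488 ex/500-520 em laser scan; total peak GFP intensity/well. Ref: 500 nM […] antisense PNA.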

Assay [12] is described as follows: qHTS Assay for Lipid Storage Modulators (AID 1519; calls by dose curve). To be noted: Drosophila S3 cells, BODIPY lipid droplet/cell ratio, laser cytometry, cells loaded with oleic acid; for activity change, negative = inhibition: at 57.5 µM (top of the series). Put shortly: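 Cells seeded at 5,000 per well were treated with compounds over a concentration series and loaded with oleic acid (400 uM, as added). Lipid droplet fluorescence (488 nm excitation, 500-530 nm channel) was read by laser-scanning cytometry and normalized to 20 uM Triacsin C.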

The target in assay [13] is Ubiquitin carboxyl-terminal hydrolase 1 (Homo sapiens) (UniProt O94782). As to the kind of experiment: Inhibitors of USP1/UAF1: Pilot qHTS (AID 504865; active = well fitted curve in the direction sought with a large enough effect; an effect the other way counts as inactive or inconclusive;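 also: rhodamine fluorescence freed from ubiquitin-rhodamine substrate followed over time; top concentration of the series differs between compounds; % is scaled to controls: 0 for no effect and ±100 for the full control effect; nearly all actives have a fitted effect of over 35% in size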). To be noted: purified USP1/UAF1, Ub-rhodamine cleavage fluorescence; series mostly up to 54.9 µM. In outline:
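In 50mM HEPES pH 7.8 containing 0.5mM EDTA, 1mM TCEP, 0.1 mg/ml BSA and 0.01% Tween-20, 1nM USP1/UAF1 is exposed to compound for 15 min, then Ub-Rho (150nM final) is added and fluorescence is read over time.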

Assay [14] is described as follows: AP1 Signaling Pathway (AID 357). Also: % is scaled to controls: 0 for no effect and ±100 for the full control effect. The conditions noted are these: ME-180 AP-1-bla reporter, EGF-induced, beta-lactamase ratio, 5 h; at 7.69 µM (top of the series) unless noted. Put shortly: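 ME-180 cells with beta-lactamase reporter under AP-1 response element, stimulated with EC50 EGF; compounds tested in titration series, 5 h at 37 °C. CCF4 substrate added 2.5 h at room temperature; 460/530 nm emission ratio gave %activity and AC50.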

Where [15] appears, read: measured here: cell count channel max response.
[16] abbreviates: measured here: lipid channel max response.

Chain of 3',5'-cyclic-AMP phosphodiesterase 4B (Homo sapiens) (Q07343 whole entry, looked up): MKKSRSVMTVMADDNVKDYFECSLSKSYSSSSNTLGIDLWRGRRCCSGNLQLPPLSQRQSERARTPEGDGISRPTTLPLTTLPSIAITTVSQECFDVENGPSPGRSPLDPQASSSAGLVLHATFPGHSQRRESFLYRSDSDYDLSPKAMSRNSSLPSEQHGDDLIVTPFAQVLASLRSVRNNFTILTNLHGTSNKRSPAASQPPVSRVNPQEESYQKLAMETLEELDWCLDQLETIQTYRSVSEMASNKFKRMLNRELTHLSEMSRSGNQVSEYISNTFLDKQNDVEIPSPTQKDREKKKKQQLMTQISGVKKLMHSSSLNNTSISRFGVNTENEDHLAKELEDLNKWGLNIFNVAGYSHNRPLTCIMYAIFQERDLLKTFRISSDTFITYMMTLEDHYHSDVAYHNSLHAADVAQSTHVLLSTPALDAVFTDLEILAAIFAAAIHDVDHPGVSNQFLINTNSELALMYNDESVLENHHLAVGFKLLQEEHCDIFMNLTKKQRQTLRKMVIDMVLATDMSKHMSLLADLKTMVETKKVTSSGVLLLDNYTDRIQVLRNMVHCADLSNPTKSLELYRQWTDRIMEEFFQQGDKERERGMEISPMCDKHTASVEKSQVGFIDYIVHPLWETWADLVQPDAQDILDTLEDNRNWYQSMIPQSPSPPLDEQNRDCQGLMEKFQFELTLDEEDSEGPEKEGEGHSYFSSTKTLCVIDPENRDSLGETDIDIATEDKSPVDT
Chain of Lysosomal acid glucosylceramidase (Homo sapiens) (P04062 whole entry, looked up): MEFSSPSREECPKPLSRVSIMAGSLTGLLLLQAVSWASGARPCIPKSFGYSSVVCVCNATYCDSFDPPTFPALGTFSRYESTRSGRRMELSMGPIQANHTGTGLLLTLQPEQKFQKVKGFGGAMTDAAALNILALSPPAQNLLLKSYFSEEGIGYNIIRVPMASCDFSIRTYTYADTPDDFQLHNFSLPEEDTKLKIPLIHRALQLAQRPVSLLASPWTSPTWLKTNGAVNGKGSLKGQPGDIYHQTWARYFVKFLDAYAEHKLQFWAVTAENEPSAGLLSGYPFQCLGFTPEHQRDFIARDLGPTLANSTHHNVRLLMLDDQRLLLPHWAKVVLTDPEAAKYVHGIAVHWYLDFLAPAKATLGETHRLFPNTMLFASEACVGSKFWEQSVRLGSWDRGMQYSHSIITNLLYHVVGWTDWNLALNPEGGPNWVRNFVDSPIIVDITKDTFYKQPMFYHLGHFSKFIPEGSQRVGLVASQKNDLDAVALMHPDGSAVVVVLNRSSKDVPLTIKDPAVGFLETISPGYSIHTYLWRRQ
Chain of Ubiquitin carboxyl-terminal hydrolase 1 (Homo sapiens) (O94782 whole entry, looked up): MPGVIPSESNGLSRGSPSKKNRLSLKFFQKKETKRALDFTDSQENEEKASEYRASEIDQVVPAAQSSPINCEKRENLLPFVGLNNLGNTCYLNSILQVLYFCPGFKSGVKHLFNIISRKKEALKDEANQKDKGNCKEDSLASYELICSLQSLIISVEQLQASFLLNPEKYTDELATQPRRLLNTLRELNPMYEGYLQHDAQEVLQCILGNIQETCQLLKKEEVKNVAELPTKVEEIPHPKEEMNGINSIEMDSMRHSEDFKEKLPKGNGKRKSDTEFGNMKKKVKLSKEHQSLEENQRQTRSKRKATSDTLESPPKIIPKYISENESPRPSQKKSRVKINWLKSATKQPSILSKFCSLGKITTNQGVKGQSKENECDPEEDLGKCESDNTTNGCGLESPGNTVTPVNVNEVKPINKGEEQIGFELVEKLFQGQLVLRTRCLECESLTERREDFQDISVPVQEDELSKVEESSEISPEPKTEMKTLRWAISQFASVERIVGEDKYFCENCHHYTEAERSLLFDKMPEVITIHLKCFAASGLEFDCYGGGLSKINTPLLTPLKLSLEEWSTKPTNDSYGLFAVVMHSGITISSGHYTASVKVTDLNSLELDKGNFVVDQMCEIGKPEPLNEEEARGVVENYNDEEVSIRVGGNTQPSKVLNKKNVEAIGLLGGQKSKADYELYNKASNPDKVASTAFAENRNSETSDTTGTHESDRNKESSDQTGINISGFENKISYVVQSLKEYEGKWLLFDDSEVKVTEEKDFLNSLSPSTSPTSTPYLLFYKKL

Turning to `Cc1cccc(CNc2cc(-c3cccc(NS(C)(=O)=O)c3)ncn2)c1`, the Potency in assay [1] was > 11.4 µM (inactive); in [2], 10 µM (active); in [5], > 46 µM (inactive); in assay [6], > 46 µM (inactive); in [9] it was 2 µM (active). In addition, the activity change, negative = inhibition is 20% (inactive) in assay [3] and -2.47% (inactive) in assay [12]. Also, the activity, negative = inhibition in [4] was -17.8% (inactive). Besides, the Potency entry in [7], in assay [8], in assay [10] and in assay [13] was “inactive” each time. Also, in [11], the compound was classed as inactive. Also, the max response in assay [12] (setting [15]) is -3.18%; in assay [12] (setting [16]), -3.48%.
Regarding `O=C(c1ccco1)N1CCC2(CC1)CCN(c1ccncc1)CC2`, the Potency is > 11.4 µM (inactive) in assay [1] and > 46 µM (inactive) in [6]. The values for the activity change, negative = inhibition in assay [14] and in assay [12] were -14.6% (inactive) and 3.95% (inactive), respectively. The activity, negative = inhibition in assay [4] is 11.2% (inactive). Also, the Potency result in assay [7] and in assay [8] was “inactive” in each case. In addition, the max response was -3.62% in [12] (setting [15]) and 0.777% in assay [12] (setting [16]).
Consider `O=C(Nc1cccc(F)c1)N1CCC2(CC1)CCN(C(=O)c1cc(C(F)(F)F)cc(C(F)(F)F)c1)CC2`, for which the Potency in [1] is > 11.4 µM (inactive); in assay [6], > 46 µM (inactive). For the same compound, the results for the activity change, negative = inhibition in [14] and in assay [12] were -6.27% (inactive) and -8.79% (inactive), respectively. Further, the activity, negative = inhibition in [4] is 8.94% (inactive). In addition, the Potency entry in assay [8] is “inactive”. Further, the max response was -4.14% in assay [12] (setting [15]) and -9.94% in assay [12] (setting [16]).

For the origin of these results see PubChem BioAssay (NCATS).
